Measured values as given in PubChem BioAssay (NCI).
This is part of a sample that, as a whole, favours compounds with a hit. Of some 79,000 tested, about 15% had one in any assay. Values without a mark were called inactive. Active and inactive are the calls of the source. Rule as the data show it: active = growth inhibition above about 70%; inactive = the rest.

Columns and labels:
[1] = NCI Yeast Anticancer Drug Screen. Data for the rad50 strain (AID 155);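 also: 0% = growth of vehicle-only cultures of the same strain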; details: S. cerevisiae rad50 strain growth inhibition, hits give high values
Outline: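 Growth of the mutant yeast was measured after compound exposure and referenced to vehicle-treated cultures.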

[2] = NCI Yeast Anticancer Drug Screen. Data for the mec2-1 strain (AID 157); details: S. cerevisiae mec2-1 strain, hits give high values
Outline: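 Yeast mec2-1 mutant treated with compound. Readout: growth inhibition vs vehicle controls.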

[3] = NCI Yeast Anticancer Drug Screen. Data for the sgs1 mgt1 strain (AID 161);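 also: 0% = growth of cultures given vehicle only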; details: S. cerevisiae sgs1 mgt1 strain, hits give high values
Outline: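 Read-out: growth inhibition vs vehicle controls. Cells: mutant yeast strain deficient in DNA damage repair.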

[4] = NCI Yeast Anticancer Drug Screen. Data for the cln2 rad14 strain (AID 165);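 also: 0% = growth equal to vehicle treated cultures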; details: S. cerevisiae cln2 rad14 strain, hits give high values
Outline: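 cln2 rad14 yeast strain; compound exposure; growth inhibition read vs vehicle controls.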

[5] = NCI Yeast Anticancer Drug Screen. Data for the bub3 strain (AID 167); details: S. cerevisiae bub3 mutant strain, hits give high values
Outline: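 Whole-cell yeast assay. The mutant strain was incubated with compounds, and growth inhibition was determined by comparison with vehicle-treated cells.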

[6] = NCI Yeast Anticancer Drug Screen. Data for the mlh1 rad18 strain (AID 175); details: S. cerevisiae mlh1 rad18 strain growth inhibition, hits give high values
Outline: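 Yeast w/ defined DNA-repair lesions; compound exposure; growth vs vehicle controls → % inhibition.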

[7] = at 5.0 µM (retest, dose inferred, filed as 0.5)
[8] = at 50.0 µM (retest, dose inferred, filed as 5.0)

SMILES | growth inhibition [1, 7] | growth inhibition [1, 8] | growth inhibition ([1]; at 50.0 µM) | growth inhibition [2, 7] | growth inhibition [2, 8] | growth inhibition ([2]; at 50.0 µM) | growth inhibition [3, 7] | growth inhibition [3, 8] | growth inhibition ([3]; at 50.0 µM) | growth inhibition [4, 7] | growth inhibition [4, 8] | growth inhibition ([4]; at 50.0 µM) | growth inhibition [5, 7] | growth inhibition [5, 8] | growth inhibition ([5]; at 50.0 µM) | growth inhibition [6, 7] | growth inhibition [6, 8] | growth inhibition ([6]; at 50.0 µM)
Cc1cc(NCCCCCCCCCC[n+]2c(C)cc(N)c3ccccc32)c2ccccc2n1 | 71% (active) | 99% (active) | 89.8% (active) | 94% (active) | 99% (active) | 92.2% (active) | 97% (active) | 99% (active) | 91.5% (active) | 95% (active) | 99% (active) | 90% (active) | 96% (active) | 99% (active) | 90.9% (active) | 95% (active) | 99% (active) | 90.6% (active)
CCOC(=O)/C(=C/O)c1c[nH]c2ccccc12 | 0% | 94% (active) | 97.8% (active) | -4% | 95% (active) | 98.3% (active) | -4% | 95% (active) | 96.8% (active) | 1% | 96% (active) | 96% (active) | 0% | 96% (active) | 97.3% (active) | 3% | 96% (active) | 97.7% (active)
O=C(Cn1nnc2ccccc21)N1CCN(c2ccccc2)CC1 | -2% | 3% | 32.8% | 4% | 3% | 33.8% | -1% | 5% | -2.35% | -6% | 3% | 43.8% | -1% | 1% | 14.9% | -3% | 3% | -7.75%
CS(=O)(=O)OCCN(CCOS(C)(=O)=O)c1ccc(C=Nc2ccc(-c3csc(-c4ccc(Br)cc4)n3)cc2)c(Cl)c1 | 0% | 71% (active) | 71.7% (active) | -4% | 51% | 56.2% | 1% | 83% (active) | 92.3% (active) | -10% | 68% | 46.3% | 3% | 87% (active) | 80.1% (active) | 0% | 76% (active) | 90.7% (active)
Cc1ccnc(NCCN(C)C)c1 | 2% | -1% | 98.5% (active) | 1% | 4% | 98.2% (active) | 3% | 1% | 97.5% (active) | -6% | 1% | 98.3% (active) | -1% | -2% | 99.3% (active) | -1% | -1% | 98.7% (active)
COc1nc(NC2OCC(O)C(O)C2O)c(Cl)c(=O)n1C (configuration not stated) | 0% | -1% | -15.4% | -1% | -5% | -3.7% | -2% | -3% | 11.4% | -1% | -3% | 30.4% | -2% | -4% | 10.2% | -5% | -7% | -7.85%
CCCCCN1C(=O)CC(C(=O)OCC)=C1C | 3% | -14% | -12% | -3% | -8% | -17.2% | -4% | -14% | -23.9% | -9% | 1% | 76.5% (active) | -3% | 3% | 30.3% | 1% | -10% | 9.1%
CC(C)C1(Cl)CCC2C3(C)CCCC(C)(C(=O)O)C3CC(Cl)C2(Cl)C1Cl (configuration not stated) | 3% | 75% (active) | 80.8% (active) | 5% | 78% (active) | 74.9% (active) | 17% | 61% | 70% (active) | -12% | 84% (active) | 95.8% (active) | 14% | 79% (active) | 72.5% (active) | -15% | 78% (active) | 86.7% (active)
NC(N)=Nc1ccc(N=C(N)N)cc1 | 3% | 2% | 92% (active) | 1% | -2% | 99.7% (active) | -1% | -3% | 17.1% | 1% | 1% | 60.8% | 3% | 3% | 99.2% (active) | 2% | 2% | 45.5%
S=C(N/N=C/c1ccccn1)N1CCCCC1 | 99% (active) | 98% (active) | 89.3% (active) | 97% (active) | 99% (active) | 92.4% (active) | 98% (active) | 97% (active) | 91.8% (active) | 96% (active) | 99% (active) | 93% (active) | 98% (active) | 100% (active) | 92% (active) | 98% (active) | 99% (active) | 89.5% (active)
CCc1cc(-c2ccco2)c(C#N)c(=S)n1C1OC(COC(C)=O)C(OC(C)=O)C(OC(C)=O)C1OC(C)=O (configuration not stated) | -2% | -6% | 3.05% | -15% | -7% | 8.2% | -1% | 6% | -19.4% | 4% | 22% | 8.6% | 7% | 21% | -0.25% | -14% | 5% | 34.1%
COc1ccc(C2=C(Cl)C(=O)N(c3ccc(OC)cc3)C(=O)C2(Cl)Cl)cc1 | 8% | 82% (active) | 85.6% (active) | -10% | 87% (active) | 97.8% (active) | 9% | 88% (active) | 67.1% | -4% | 42% | 56.8% | -8% | 84% (active) | 94.9% (active) | 6% | 71% (active) | 95.8% (active)
CCN(CC)CCC(=O)OC1C(C)=CC(C)C(=O)CC(C(C)CC2CCC(O)C(OC)C2)OC(=O)C2CCCCN2C(=O)C(=O)[C@@]2(O)OC(CCC2C)CC(OC)\C(C)=C/C=C/C=C/C(C)CC(C)C(=O)C1OC (some centres not stated) | 40% | 97% (active) | 90.9% (active) | 26% | 98% (active) | 93% (active) | 96% (active) | 96% (active) | 93.4% (active) | 94% (active) | 95% (active) | 87.7% (active) | 53% | 98% (active) | 92.8% (active) | 97% (active) | 97% (active) | 92.2% (active)
O=C1C=CC(=O)N1c1ccc(Cl)cc1Br | 49% | 42% | 93.3% (active) | 40% | 44% | 94.3% (active) | 100% (active) | 100% (active) | 94.2% (active) | 68% | 100% (active) | 92.4% (active) | 100% (active) | 99% (active) | 58.4% | 28% | 45% | 92.5% (active)
CCOC(=O)c1c(Br)c(-c2ccc(Br)cc2)c(Br)n1C | -6% | 1% | 7.95% | -7% | -29% | -16.1% | -11% | -1% | -6.25% | 29% | -25% | 24.1% | -11% | -15% | -7% | -8% | -12% | -10.6%
COc1ccc(C(c2ccc(OC)cc2)c2ccccc2C(=O)O)cc1 | -5% | 64% | 37.8% | -14% | 31% | 27.1% | 16% | 48% | 35.1% | 18% | 39% | 35.9% | 20% | 56% | 18.1% | 41% | 73% (active) | 54.9%
COC(=O)C(=O)/C=C(/O)c1ccc(OC)cc1 | -16% | -1% | -2.15% | -28% | -9% | -28.3% | -7% | 5% | 43% | -12% | 18% | 4.15% | -4% | 24% | 9.85% | -34% | 38% | -26.5%
COc1ccc2c(c1OC)C1=C(C2=O)c2cc3c(cc2CCN1)OCO3 | -4% | 76% (active) | 23.1% | 0% | 86% (active) | 45.7% | 9% | 92% (active) | 61.5% | 2% | 95% (active) | 40.9% | -15% | 51% | 68.4% | 8% | 93% (active) | 53.1%
C=CC(=O)NC(C)C | 1% | 6% | 74.7% (active) | 0% | 2% | -3.7% | 1% | 4% | 19.4% | -1% | 1% | 16.7% | -2% | -4% | 5.8% | 0% | 9% | 40.3%
